# According to the supplement of paper PMC10849652:
# Targets with a hit are over-represented here; the source holds about 7,900 in all. About 0.6% of all pairs of compound and target were hits. Values without a mark were called inactive.
# Assays:
# Assay in all cases: log2 fold change, soluble protein after heating vs DMSO (PISA); higher = thermal stabilisation; K562 cells, 10 uM, 30 min; active = over 0.2 and 3.5 SD of the protein, either way, in both replicates (recomputed)
# [1] = compound: CC1=C(C=C(C=C1)NC(=O)C2=CC(=CC=C2)C(C)(C)C#N)NC3=CC4=C(C=C3)N=CN(C4=O)C
# Summary of the method: (§1)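 Aliquots of K562 cells (2×10^6 cells/mL) treated with 10 μM compound for 30 min were heated for 3 min over 48°C-58°C. After pooling and extraction in PBS with 0.5% NP-40 at 4°C, soluble protein from a 21,000xg, 90 min spin was quantified by TMTpro 16plex LC-MS/MS with channel sums equalised. Thermal stability is expressed against control samples, from duplicates, as a log2 fold change.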
# [2] = compound: CC1=C(C=C(C=C1)NC(=O)C2=CC(=CC=C2)N(C)C)NC(=O)C3=CC=C(C=C3)O
# Summary of the method: as §1
# [3] = compound: CC1=CC=C(C=C1)SC2=C3C=C(SC3=CN=C2)C(=O)N
# Summary of the method: as §1
# [4] = compound: CC1=NC(=CC=C1)C2=C(N=C(N2)C(C)(C)C)C3=CC4=NC=CN=C4C=C3
# Summary of the method: as §1
# [5] = compound: CCCS(=O)(=O)Nc1ccc(F)c(C(=O)c2c[nH]c3ncc(Cl)cc23)c1F
# Summary of the method: as §1
# [6] = compound: CCCc1cc(C)[nH]c(=O)c1CNC(=O)c1cc(-c2ccnc(N3CCN(C)CC3)c2)cc2c1cnn2C(C)C
# Summary of the method: as §1
# [7] = compound: CCN(CC)Cc1ccc2cc(COC(=O)Nc3ccc(C(=O)NO)cc3)ccc2c1 [givinostat]
# Summary of the method: as §1
# [8] = compound: CCN(CCCOc1ccc2c(Nc3cc(CC(=O)Nc4cccc(F)c4)[nH]n3)ncnc2c1)CCOP(=O)(O)O [barasertib]
# Summary of the method: as §1
# [9] = compound: CC[C@@H]1C(=O)N(C)c2cnc(Nc3ccc(C(=O)NC4CCN(C)CC4)cc3OC)nc2N1C1CCCC1
# Summary of the method: as §1
# [10] = compound: CC[C@@H]1C(=O)N(C)c2cnc(Nc3ccc(C(=O)N[C@H]4CC[C@H](N5CCN(CC6CC6)CC5)CC4)cc3OC)nc2N1C(C)C [volasertib]
# Summary of the method: as §1
# [11] = compound: CC[C@H](C)N1C=C(C2=C(C=C(C=C21)C3=CN=C(C=C3)N4CCNCC4)C(=O)NCC5=C(C=C(NC5=O)C)C)C
# Summary of the method: as §1
# [12] = compound: CCn1c(C(=O)N(C2CC2)C2CC2)cc2c3c(ncn3C)c(Nc3cc(C)n(C)n3)nc21
# Summary of the method: as §1
# [13] = compound: CCn1cc(-c2ccnc3[nH]c(-c4cccc(CN(C)C)c4)cc23)c(-c2ccc(NC(=O)N(C)C)cc2)n1
# Summary of the method: as §1
# [14] = compound: CN(CCOC1=CC=C(C=C1)C[C@H]2C(=O)NC(=O)S2)C3=CC=CC=N3 (racemic) [rosiglitazone]
# Summary of the method: as §1
# [15] = compound: CN1C2=C(C3=C1C(=O)N(N=C3)CC4=CC(=CC=C4)N)SC(=C2)S(=O)C
# Summary of the method: as §1
# [16] = compound: CN1CCC(CNc2ccc3ncc(-c4cccc(OC(F)(F)F)c4)n3n2)CC1
# Summary of the method: as §1
# [17] = compound: CCCCN(Cc1ccc(C(=O)NO)cc1)C(=O)Nc1ccccc1 [Nexturastat A]
# Summary of the method: as §1
# [18] = compound: CC[C@H](C)[C@@H](C(=O)N[C@@H]([C@@H](C)O)C(=O)N[C@@H](CC(C)C)C(=O)[C@]1(CO1)C)NC(=O)[C@H]([C@@H](C)CC)N(C)C(=O)C [epoxomicin]
# Summary of the method: as §1
# [19] = compound: CCCS(=O)(=O)Nc1ccc(F)c(C(=O)c2c[nH]c3ncc(-c4ccc(Cl)cc4)cc23)c1F [vemurafenib]
# Summary of the method: as §1
# [20] = compound: CN(C)CC(=O)Nc1ccc2[nH]c(=O)c3ccccc3c2c1
# Summary of the method: as §1
# Chain of UniProt Q96BZ9 (Q96BZ9 whole entry, looked up): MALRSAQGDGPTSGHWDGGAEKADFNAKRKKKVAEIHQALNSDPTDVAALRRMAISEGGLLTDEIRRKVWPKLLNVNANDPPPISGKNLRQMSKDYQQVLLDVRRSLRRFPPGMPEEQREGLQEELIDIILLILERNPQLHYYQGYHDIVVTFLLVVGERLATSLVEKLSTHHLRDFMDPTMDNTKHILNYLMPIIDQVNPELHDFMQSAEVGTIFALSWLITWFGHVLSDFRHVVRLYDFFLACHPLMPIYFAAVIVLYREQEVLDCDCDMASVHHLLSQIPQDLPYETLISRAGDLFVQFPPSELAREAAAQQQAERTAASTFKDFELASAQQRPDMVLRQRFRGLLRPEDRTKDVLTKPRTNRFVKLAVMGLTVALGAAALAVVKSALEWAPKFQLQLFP
# Chain of UniProt Q9BWG4 (Q9BWG4 whole entry, looked up): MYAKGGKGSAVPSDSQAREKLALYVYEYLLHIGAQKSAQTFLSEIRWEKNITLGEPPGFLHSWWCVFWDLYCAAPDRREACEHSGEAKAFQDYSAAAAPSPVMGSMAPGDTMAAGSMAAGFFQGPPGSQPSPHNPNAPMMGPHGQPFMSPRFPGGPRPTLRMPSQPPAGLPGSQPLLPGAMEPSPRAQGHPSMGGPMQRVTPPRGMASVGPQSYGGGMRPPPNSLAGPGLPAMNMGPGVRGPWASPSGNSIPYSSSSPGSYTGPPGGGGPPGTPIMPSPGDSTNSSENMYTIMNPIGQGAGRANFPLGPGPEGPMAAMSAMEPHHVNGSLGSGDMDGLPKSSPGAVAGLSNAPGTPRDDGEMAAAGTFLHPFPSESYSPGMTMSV
# Chain of UniProt Q92536 (Q92536 whole entry, looked up): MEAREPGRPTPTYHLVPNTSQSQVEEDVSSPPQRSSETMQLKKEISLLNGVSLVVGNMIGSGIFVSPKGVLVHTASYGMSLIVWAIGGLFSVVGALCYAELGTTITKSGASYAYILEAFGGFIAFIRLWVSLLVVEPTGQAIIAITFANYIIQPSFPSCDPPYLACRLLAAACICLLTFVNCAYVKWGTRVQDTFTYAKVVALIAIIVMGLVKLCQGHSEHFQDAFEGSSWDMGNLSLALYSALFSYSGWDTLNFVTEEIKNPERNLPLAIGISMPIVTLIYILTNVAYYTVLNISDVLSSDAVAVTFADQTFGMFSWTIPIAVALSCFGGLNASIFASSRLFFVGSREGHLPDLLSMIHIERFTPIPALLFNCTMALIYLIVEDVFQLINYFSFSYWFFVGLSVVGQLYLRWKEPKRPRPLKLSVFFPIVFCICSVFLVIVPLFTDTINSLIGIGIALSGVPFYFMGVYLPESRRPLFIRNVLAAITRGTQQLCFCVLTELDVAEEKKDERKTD
# Chain of UniProt Q9C0B7 (Q9C0B7 whole entry, looked up): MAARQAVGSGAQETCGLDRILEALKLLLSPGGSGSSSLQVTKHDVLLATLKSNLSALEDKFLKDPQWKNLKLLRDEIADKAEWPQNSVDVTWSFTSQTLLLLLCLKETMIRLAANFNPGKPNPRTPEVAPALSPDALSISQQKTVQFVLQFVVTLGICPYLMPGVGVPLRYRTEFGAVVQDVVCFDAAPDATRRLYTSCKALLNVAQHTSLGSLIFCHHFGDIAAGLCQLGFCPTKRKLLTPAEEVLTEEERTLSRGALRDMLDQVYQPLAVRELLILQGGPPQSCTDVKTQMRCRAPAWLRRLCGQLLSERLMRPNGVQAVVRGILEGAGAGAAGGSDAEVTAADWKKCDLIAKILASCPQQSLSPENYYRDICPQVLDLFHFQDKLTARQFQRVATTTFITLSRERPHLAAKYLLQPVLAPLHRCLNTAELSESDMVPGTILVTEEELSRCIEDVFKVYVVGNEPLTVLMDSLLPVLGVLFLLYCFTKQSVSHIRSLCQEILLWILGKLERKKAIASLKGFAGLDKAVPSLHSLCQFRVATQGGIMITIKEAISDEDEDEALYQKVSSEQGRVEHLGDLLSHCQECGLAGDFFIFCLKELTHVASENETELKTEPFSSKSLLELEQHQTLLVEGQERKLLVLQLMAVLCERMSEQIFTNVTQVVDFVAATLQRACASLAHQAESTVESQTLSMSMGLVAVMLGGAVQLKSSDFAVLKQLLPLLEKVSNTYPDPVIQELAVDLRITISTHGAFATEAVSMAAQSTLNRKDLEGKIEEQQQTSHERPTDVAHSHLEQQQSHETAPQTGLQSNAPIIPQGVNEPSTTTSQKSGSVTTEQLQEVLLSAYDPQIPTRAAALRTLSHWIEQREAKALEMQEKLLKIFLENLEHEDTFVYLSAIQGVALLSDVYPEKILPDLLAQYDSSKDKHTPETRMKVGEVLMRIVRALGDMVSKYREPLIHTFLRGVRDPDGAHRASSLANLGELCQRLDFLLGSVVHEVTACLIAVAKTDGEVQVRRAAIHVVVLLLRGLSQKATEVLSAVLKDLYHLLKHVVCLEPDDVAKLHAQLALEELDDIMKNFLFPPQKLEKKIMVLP
# Chain of UniProt Q969Z0 (Q969Z0 whole entry, looked up): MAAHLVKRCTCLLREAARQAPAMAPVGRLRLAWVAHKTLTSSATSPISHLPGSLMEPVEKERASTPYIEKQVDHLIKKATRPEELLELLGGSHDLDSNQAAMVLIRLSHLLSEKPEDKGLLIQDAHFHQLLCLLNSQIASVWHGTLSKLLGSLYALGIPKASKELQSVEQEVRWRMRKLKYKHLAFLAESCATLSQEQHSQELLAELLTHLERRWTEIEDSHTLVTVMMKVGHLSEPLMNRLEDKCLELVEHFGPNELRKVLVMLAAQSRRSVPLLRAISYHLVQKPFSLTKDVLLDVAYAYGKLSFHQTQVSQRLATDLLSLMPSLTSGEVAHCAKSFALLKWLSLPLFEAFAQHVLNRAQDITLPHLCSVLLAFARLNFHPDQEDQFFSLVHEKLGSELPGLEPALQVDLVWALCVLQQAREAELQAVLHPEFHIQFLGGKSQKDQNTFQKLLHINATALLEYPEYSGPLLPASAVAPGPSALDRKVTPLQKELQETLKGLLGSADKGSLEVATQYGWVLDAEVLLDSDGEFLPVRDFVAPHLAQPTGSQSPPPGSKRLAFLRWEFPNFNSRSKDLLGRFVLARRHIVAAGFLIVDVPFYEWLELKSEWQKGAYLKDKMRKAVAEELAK
# Chain of UniProt P78382 (P78382 whole entry, looked up): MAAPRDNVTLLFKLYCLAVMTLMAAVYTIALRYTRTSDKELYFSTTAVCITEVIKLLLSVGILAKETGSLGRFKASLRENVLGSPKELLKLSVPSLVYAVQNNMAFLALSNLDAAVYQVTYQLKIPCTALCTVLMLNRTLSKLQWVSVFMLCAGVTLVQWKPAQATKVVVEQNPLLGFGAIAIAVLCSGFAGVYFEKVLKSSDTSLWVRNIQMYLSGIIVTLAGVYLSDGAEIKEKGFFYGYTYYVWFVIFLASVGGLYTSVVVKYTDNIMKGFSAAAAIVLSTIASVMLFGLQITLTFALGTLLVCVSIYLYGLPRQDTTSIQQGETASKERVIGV
# Chain of UniProt Q8N1S5 (Q8N1S5 whole entry, looked up): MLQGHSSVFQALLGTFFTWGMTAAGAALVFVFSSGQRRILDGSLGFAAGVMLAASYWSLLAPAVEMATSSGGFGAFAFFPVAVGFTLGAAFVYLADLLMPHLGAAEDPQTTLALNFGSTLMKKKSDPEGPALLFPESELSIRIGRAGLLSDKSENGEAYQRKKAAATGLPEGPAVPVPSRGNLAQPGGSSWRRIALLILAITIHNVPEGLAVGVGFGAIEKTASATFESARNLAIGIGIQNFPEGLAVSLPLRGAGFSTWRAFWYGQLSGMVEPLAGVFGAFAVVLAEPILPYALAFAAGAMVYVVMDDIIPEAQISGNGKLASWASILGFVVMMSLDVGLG
# Chain of UniProt P55061 (P55061 whole entry, looked up): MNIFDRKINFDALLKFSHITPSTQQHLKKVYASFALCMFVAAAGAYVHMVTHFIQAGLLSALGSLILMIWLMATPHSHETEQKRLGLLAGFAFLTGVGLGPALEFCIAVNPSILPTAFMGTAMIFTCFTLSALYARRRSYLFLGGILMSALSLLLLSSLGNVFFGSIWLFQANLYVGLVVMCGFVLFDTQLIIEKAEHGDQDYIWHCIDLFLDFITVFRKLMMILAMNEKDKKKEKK
# Chain of UniProt P35711 (P35711 whole entry, looked up): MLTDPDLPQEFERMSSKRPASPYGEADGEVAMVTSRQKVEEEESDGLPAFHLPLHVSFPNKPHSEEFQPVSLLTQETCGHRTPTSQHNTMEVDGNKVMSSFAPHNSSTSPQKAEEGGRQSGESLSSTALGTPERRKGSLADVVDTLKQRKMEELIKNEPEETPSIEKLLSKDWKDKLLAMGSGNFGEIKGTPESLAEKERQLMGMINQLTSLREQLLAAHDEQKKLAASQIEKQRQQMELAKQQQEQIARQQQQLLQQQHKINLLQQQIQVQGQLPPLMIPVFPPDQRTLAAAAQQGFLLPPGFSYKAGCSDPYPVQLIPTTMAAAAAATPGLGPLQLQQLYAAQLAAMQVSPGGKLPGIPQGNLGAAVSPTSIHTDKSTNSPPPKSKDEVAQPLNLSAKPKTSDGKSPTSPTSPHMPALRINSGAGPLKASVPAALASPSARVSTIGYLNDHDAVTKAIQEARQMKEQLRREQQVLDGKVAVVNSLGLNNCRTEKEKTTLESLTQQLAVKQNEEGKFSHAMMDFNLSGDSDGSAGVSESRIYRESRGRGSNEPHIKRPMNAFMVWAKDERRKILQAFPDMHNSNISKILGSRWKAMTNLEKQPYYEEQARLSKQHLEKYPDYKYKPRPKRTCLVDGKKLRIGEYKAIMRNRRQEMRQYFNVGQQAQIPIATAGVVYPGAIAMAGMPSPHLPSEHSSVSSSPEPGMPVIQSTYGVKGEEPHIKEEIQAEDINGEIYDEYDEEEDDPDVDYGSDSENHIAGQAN
# Chain of UniProt Q9BYN0 (Q9BYN0 whole entry, looked up): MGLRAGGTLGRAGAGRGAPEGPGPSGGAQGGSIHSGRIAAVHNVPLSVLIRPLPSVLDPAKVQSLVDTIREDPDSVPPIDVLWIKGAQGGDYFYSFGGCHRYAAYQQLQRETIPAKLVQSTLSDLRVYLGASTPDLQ
# Chain of UniProt Q8N5G0 (Q8N5G0 whole entry, looked up): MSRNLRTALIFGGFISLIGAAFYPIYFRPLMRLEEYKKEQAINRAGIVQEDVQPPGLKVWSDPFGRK
Target,log2 fold change [1],log2 fold change [2],log2 fold change [3],log2 fold change [4],log2 fold change [5],log2 fold change [6],log2 fold change [7],log2 fold change [8],log2 fold change [9],log2 fold change [10],log2 fold change [11],log2 fold change [12],log2 fold change [13],log2 fold change [14],log2 fold change [15],log2 fold change [16],log2 fold change [17],log2 fold change [18],log2 fold change [19],log2 fold change [20]
SSBP4 (UniProt Q9BWG4),0.056,-0.017,-0.133,0.003,0.021,-0.036,-0.042,0.053,0,-0.056,-0.036,-0.116,-0.009,0.162,-0.238,0.036,–,–,–,–
TANGO6 (UniProt Q9C0B7),0.069,-0.006,0.039,0.031,0.068,-0.052,0.131,0.048,0.276,-0.375 (active),0.052,-0.165,–,0.037,0.006,–,-0.051,0.035,–,–
TBRG4 (UniProt Q969Z0),0.08,-0.006,0.073,0.151,0.185,-0.059,0.099,0.125,-0.361,-0.583,-0.003,-0.034,0.009,0.073,0.047,-1.19 (active),-0.072,0.12,0.05,0.111
SMIM20 isoform 2 (UniProt Q8N5G0),0.01,0.008,-0.052,–,-0.059,-0.024,-0.102,-0.026,0.069,0.048,-0.033,0.038,-0.065,0.036,0.051,0.002,0.006,0.483 (active),0.148,0.007
TMBIM6 isoform 2 (UniProt P55061),-0.05,0.045,0.04,-0.016,0.048,0.619,0.072,0.019,-0.075,-0.061,-0.041,-0.055,–,-0.046,-0.007,–,-0.005,0.25,-0.121,0.066
SLC7A6 (UniProt Q92536),0.021,0.027,0.023,0.017,-0.046,-0.005,0.012,0.036,0.048,0.042,-0.099,0.014,-0.018,0.023,-0.036,0.122,0.05,0.211,0.03,0.04
TACC2 (UniProt O95359),-0.015,-0.058,0.16,–,-0.054,-0.085,-0.284 (active),0.012,-0.013,-0.048,0.014,0.012,0.041,0.039,0,-0.044,–,–,0.032,-0.069
SOX5 (UniProt P35711),-0.125,0.004,-0.144,0.02,-0.063,0.042,0.013,-0.119,–,-0.082,0.014,0.099,–,0.046,–,–,–,–,-0.05,-0.062
TK1 (UniProt K7ERV3),-0.185,-0.055,-0.273,–,-0.009,-0.149,–,0.088,–,0.055,-0.163,–,-0.014,0.035,-0.024,0.005,-0.178,0.007,-0.077,0.084
SMARCA4 (UniProt P51532),0.039,-0.111,-0.296,-0.028,-0.556,-0.084,0.159,0.137,0.019,0.121,–,-0.245,0.119,0.065,0.177,-0.046,0.351,0,-0.261,-0.191
TBC1D20 isoform 3 (UniProt Q96BZ9),-0.048,0.04,0.128,0.037,0.166,-0.14,0.076,0.034,0.273,-0.153,0.07,-0.111,0.028,-0.03,–,0.046,0,0.068,0.083,0.04
SLC35A1 (UniProt P78382),-0.027,0,-0.045,0.06,0,-0.07,-0.024,-0.05,0.148,0.118,-0.034,-0.002,–,-0.013,-0.191,–,-0.037,0.018,0.382 (active),-0.056
TAOK1 (UniProt Q7L7X3),-0.009,0.007,-0.005,-0.013,0.011,-0.048,0.001,0.009,0.03,-0.019,0.029,-0.008,-0.024,0.032,0.017,-0.262 (active),0.065,-0.02,0.023,0
SRXN1 (UniProt Q9BYN0),-0.149,0.01,0.04,0.089,0.017,-0.027,–,0.012,-0.031,-0.083,0.027,–,0.159,0.124,–,-0.199,-0.036,0.069,0.142,0.046
SLC38A2 (UniProt Q96QD8),0.118,0.026,0.067,0.062,0.096,-0.107,-0.014,-0.039,0.035,0.004,-0.091,0.084,–,0.002,-0.1,–,-0.133,-0.078,0.032,-0.022
TENT5C (UniProt Q5VWP2),-0.011,0.037,-0.019,0.088,0.005,-0.137,0.014,0.01,-0.073,-0.038,0.005,0.085,0.009,0.033,-0.066,-0.082,–,–,0.097,0.031
TGFBR1 isoform 2 (UniProt P36897),-0.112,0.023,-0.058,–,0.028,-0.062,0.07,-0.028,-0.041,-0.179,-0.022,-0.049,-0.023,0.122,0.021,0.076,0.038,0.033,0.044,-0.028
SLC39A11 (UniProt Q8N1S5),0.046,0.372,-0.057,0.045,-0.026,-0.009,0.074,-0.002,0.102,0.071,0.007,0,-0.136,-0.007,-0.021,0.15,–,–,0.055,-0.062
